Experiment [1] concerns the target human Peroxisome Proliferator-activated Receptor delta (PPARd), PPARD (gene 5467) (UniProt Q03181). Put plainly: ATG_PPARd_TRANS: Attagene TRANS-FACTORIAL HepG2 Assay for human Peroxisome Proliferator-activated Receptor delta (PPARd) (AID 2283002). In short, it runs like this:
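HepG2 cells transiently transfected with GAL4-UAS multiplexed reporter units driven by exogenous chimeric NR-GAL4 proteins; 24 h compound exposure. Reporter mRNA measured by RT-PCR, 6-FAM primer extension, HpaI digestion and capillary electrophoresis; gain of signal fitted relative to DMSO.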

Read-out in experiment [2]: Intercellular Adhesion Molecule 1 (ICAM1), ICAM1 (gene 3383)
The experiment is described as follows: BSK_3C_ICAM1: BioMAP Diversity Plus: 3C Assay for Intercellular Adhesion Molecule 1 (ICAM1) Biomarker Activity (AID 2283003; active = hit-call score of the fitted dose curve at least 0.9, where 1 is the maximum; inactive = score below 0.9). To be noted: primary human endothelial cells (HUVEC); actives raise or lower the signal. In short, it runs like this: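 Primary human umbilical vein endothelial cells in the BioMAP 3C system were exposed to chemicals for 24 h, then ICAM-1 was quantified by ELISA. Activity was fitted bidirectionally against the DMSO negative control baseline.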

Experiment [3] deals with Retinoic acid receptor alpha (Homo sapiens) (UniProt P10276). The experiment is described as follows: ATG_RARa_TRANS: Attagene TRANS-FACTORIAL HepG2 Assay for human Retinoic Acid Receptor alpha (RARa) (AID 2283005). In short, it runs like this: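 HepG2 transiently transfected with multiplex GAL4-UAS reporter units including a human RARa–GAL4 chimera; 24 h compound exposure. Reporter mRNA quantified by RT-PCR, 6-FAM labeling and capillary electrophoresis; gain of signal versus DMSO.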

Experiment [4] can be described thus: BSK_3C_Proliferation: Cell Proliferation Assessment in the BioMAP Diversity Plus: 3C Assay (AID 2283006; active = hit-call score of the fitted dose curve at least 0.9, where 1 is the maximum; inactive = score below 0.9;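 as to AC50: potency may reflect either rise or fall in cell number versus DMSO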). Conditions: primary human endothelial cells (HUVEC). In short, it runs like this:
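Human umbilical vein endothelial cells were grown sub-confluent and exposed to chemical for 48 h, then fixed with 10% TCA and stained with 0.1% sulforhodamine B; absorbance at 560 nm gave relative cell number, fitted bidirectionally against DMSO baseline.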

Experiment [5] addresses Nuclear receptor subfamily 1 group I member 2 (Homo sapiens) (UniProt O75469). The experiment is described as follows: ATG_PXR_TRANS: Attagene TRANS-FACTORIAL HepG2 Assay for human Pregnane X Receptor (PXR) (AID 2283008). In short, it runs like this: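 Measures mRNA induction of a GAL4-UAS-driven reporter in human HepG2 cells transiently expressing PXR fused to Gal4, following 24 h treatment. DMSO served as negative control and baseline.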

Experiment [6] addresses human Retinoic Acid Receptor gamma (RARg), RARG (gene 5916) (UniProt P13631). Put plainly: ATG_RARg_TRANS: Attagene TRANS-FACTORIAL HepG2 Assay for human Retinoic Acid Receptor gamma (RARg) (AID 2283009). In short, it runs like this:
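HepG2 cells transiently transfected with multiplexed reporter units expressing chimeric RARg-GAL4 and GAL4-UAS-driven reporters; 24 h compound exposure. Reporter mRNA quantified by RT-PCR with fluorescent labelling and capillary electrophoresis; gain-of-signal fitted relative to DMSO baseline.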

In experiment [7] the target is human RAR-related Orphan Receptor beta (RORb), RORB (gene 6096) (UniProt Q92753). Put plainly: ATG_RORb_TRANS: Attagene TRANS-FACTORIAL HepG2 Assay for human RAR-related Orphan Receptor beta (RORb) (AID 2283010). In short, it runs like this: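 HepG2 cells were transiently transfected with multiplexed GAL4-UAS reporter units expressing chimeric nuclear receptor–GAL4 proteins, then dosed for 24 h. Reporter mRNA was quantified by RT-PCR with fluorescent labelling and capillary electrophoresis; gain of signal was fitted relative to DMSO.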

Experiment [8] deals with human RAR-related Orphan Receptor gamma (RORg), RORC (gene 6097) (UniProt P51449). The experiment is described as follows: ATG_RORg_TRANS: Attagene TRANS-FACTORIAL HepG2 Assay for human RAR-related Orphan Receptor gamma (RORg) (AID 2283011). In short, it runs like this:
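Readout: reporter transcript induction (RT-PCR, fluorescent primer extension, capillary electrophoresis) after 24 h compound exposure of transiently transfected HepG2 cells carrying a RORg-Gal4 chimera and GAL4-UAS reporters; DMSO served as baseline, with increasing signal fitted.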

Experiment [9] addresses Retinoic acid receptor RXR-alpha (Homo sapiens) (UniProt P19793). Put plainly: ATG_RXRa_TRANS: Attagene TRANS-FACTORIAL HepG2 Assay for human Retinoid X Receptor alpha (RXRa) (AID 2283012). In short, it runs like this:
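HepG2 cells transiently transfected with multiplexed GAL4-UAS reporter units and chimeric NR-GAL4 fusions, dosed 24 h. Reporter mRNA measured by RT-PCR, FAM labelling, HpaI digestion and capillary electrophoresis; gain-of-signal fitted relative to DMSO baseline.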

In experiment [10] the target is human Retinoid X Receptor beta (RXRb), RXRB (gene 6257) (UniProt P28702). The experiment is described as follows: ATG_RXRb_TRANS: Attagene TRANS-FACTORIAL HepG2 Assay for human Retinoid X Receptor beta (RXRb) (AID 2283013). In short, it runs like this: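 HepG2 cells transiently transfected with multiplexed reporter units driven by GAL4-UAS and exogenous chimeric NR-Gal4 proteins; treated 24 h. Reporter mRNA measured by RT-PCR, 6-FAM labelling and capillary electrophoresis; gain-of-signal fitted versus DMSO baseline.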

For experiment [11], the target named is human Thyroid Receptor alpha (THRa1), THRA (gene 7067) (UniProt P10827). The experiment is described as follows: ATG_THRa1_TRANS: Attagene TRANS-FACTORIAL HepG2 Assay for human Thyroid Receptor alpha (THRa1) (AID 2283014). In short, it runs like this: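 HepG2 cells transiently transfected with multiplexed GAL4-UAS reporter units for exogenous chimeric THRa1-Gal4; reporter mRNA measured 24 h after dosing by RT-PCR, 6-FAM labelling, HpaI digestion and capillary electrophoresis. Gain-of-signal fitted versus DMSO baseline.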

Read-out in experiment [12]: E-selectin (Homo sapiens) (UniProt P16581)
The experiment is described as follows: BSK_3C_Eselectin: BioMAP Diversity Plus: 3C Assay for Eselectin Biomarker Activity (AID 2283015; active = hit-call score of the fitted dose curve at least 0.9, where 1 is the maximum; inactive = score below 0.9;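 as to outcome: cell surface E-selectin protein quantified by ELISA 24 h after dosing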). Conditions: primary human endothelial cells (HUVEC); actives raise or lower the signal. In short, it runs like this: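 Primary human umbilical vein endothelial cells (3C system) were dosed with chemical and cell-surface E-selectin measured by ELISA 24 h later. Bidirectional curve fitting used DMSO as negative control and baseline.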

Read-out in experiment [13]: Interleukin-1 alpha (IL1a), IL1A (gene 3552)
Put plainly: BSK_BE3C_IL1a: BioMAP Diversity Plus: BE3C Assay for Interleukin-1 alpha (IL1a) Biomarker Activity (AID 2283016; active = hit-call score of the fitted dose curve at least 0.9, where 1 is the maximum; inactive = score below 0.9). To be noted: primary human bronchial epithelial cells; actives raise or lower the signal. In short, it runs like this: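 Human primary bronchial epithelial cells (BE3C system) were dosed with compound and IL-1a measured by ELISA 24 h later. Activity was fitted bidirectionally against DMSO baseline; cytotoxicity was tracked in parallel cultures by SRB total-protein staining.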

Read-out in experiment [14]: Monocyte Chemoattractant Protein-1 (MCP1), CCL2 (gene 6347)
Put plainly: BSK_3C_MCP1: BioMAP Diversity Plus: 3C Assay for Monocyte Chemoattractant Protein-1 (MCP1) Biomarker Activity (AID 2283017; active = hit-call score of the fitted dose curve at least 0.9, where 1 is the maximum; inactive = score below 0.9). Conditions: primary human endothelial cells (HUVEC); actives raise or lower the signal. In short, it runs like this: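 Primary human umbilical vein endothelial cells (3C system) were exposed to test chemical for 24 h, after which MCP-1 was quantified by ELISA. Activity was fitted bidirectionally against DMSO as negative control and baseline.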

Read-out in experiment [15]: Monocyte Chemoattractant Protein-1 (MCP1), CCL2 (gene 6347)
The experiment is described as follows: BSK_4H_MCP1: BioMAP Diversity Plus: 4H Assay for Monocyte Chemoattractant Protein-1 (MCP1) Biomarker Activity (AID 2283018; active = hit-call score of the fitted dose curve at least 0.9, where 1 is the maximum; inactive = score below 0.9). Conditions: primary human endothelial cells (HUVEC); actives raise or lower the signal. In short, it runs like this:
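Human umbilical vein endothelial cells (4H system) dosed with chemical; MCP-1 measured by ELISA 24 h after dosing. Bidirectional curve fitting against DMSO negative control as baseline; parallel SRB total-protein staining tracks overt cytotoxicity.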

Read-out in experiment [16]: Human Leukocyte Antigen - DR isotype (HLADR), HLA-DRA (gene 3122)
Put plainly: BSK_3C_HLADR: BioMAP Diversity Plus: 3C Assay for Human Leukocyte Antigen - DR isotype (HLADR) Biomarker Activity (AID 2283019; active = hit-call score of the fitted dose curve at least 0.9, where 1 is the maximum; inactive = score below 0.9;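 as to outcome: ELISA of cell-surface HLA-DR on HUVEC 24 h after dosing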). To be noted: primary human endothelial cells (HUVEC); actives raise or lower the signal. In short, it runs like this:
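Primary human umbilical vein endothelial cells (3C system) were dosed with compound and cell-surface HLA-DR was quantified by ELISA at 24 h. Activity was fitted bidirectionally against DMSO as negative control and baseline.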

Read-out in experiment [17]: Interleukin-8 (IL8), CXCL8 (gene 3576)
Put plainly: BSK_3C_IL8: BioMAP Diversity Plus: 3C Assay for Interleukin-8 (IL8) Biomarker Activity (AID 2283020; active = hit-call score of the fitted dose curve at least 0.9, where 1 is the maximum; inactive = score below 0.9). To be noted: primary human endothelial cells (HUVEC); actives raise or lower the signal. In short, it runs like this: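 Primary human umbilical vein endothelial cells (3C system) were exposed to test chemical for 24 h, then IL-8 was quantified by ELISA. Responses were fitted bidirectionally against DMSO vehicle as baseline.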

Read-out in experiment [18]: Monokine induced gamma interferon (MIG), CXCL9 (gene 4283)
Put plainly: BSK_3C_MIG: BioMAP Diversity Plus: 3C Assay for Monokine induced gamma interferon (MIG) Biomarker Activity (AID 2283021; active = hit-call score of the fitted dose curve at least 0.9, where 1 is the maximum; inactive = score below 0.9). Conditions: primary human endothelial cells (HUVEC); actives raise or lower the signal. In short, it runs like this: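 Primary human umbilical vein endothelial cells in the 3C system were exposed to chemical for 24 h, after which MIG was quantified by ELISA. Activity was fitted bidirectionally against DMSO as negative control and baseline.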

In experiment [19] the target is Peroxisome proliferator-activated receptor gamma (Homo sapiens) (UniProt P37231). The experiment is described as follows: ATG_PPARg_TRANS: Attagene TRANS-FACTORIAL HepG2 Assay for human Peroxisome Proliferator-activated Receptor-gamma (PPARg) (AID 2283007). In short, it runs like this:
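Liver-derived HepG2 cells expressing an exogenous NR-Gal4 chimera alongside GAL4-UAS reporter genes; 24 h exposure. Fluorescence of reporter RT-PCR products, separated by capillary electrophoresis, gives mRNA induction relative to DMSO.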

Results filed as inconclusive are left out. A structure can be active in one record and inactive in another. Active and inactive are the calls of the source. The calls were made as follows, unless noted: active = hit-call score of the fitted dose curve at least 0.9, where 1 is the maximum; inconclusive = response in the unintended direction; inactive = score below 0.9.

Sequence of human Retinoic Acid Receptor gamma (RARg), RARG (gene 5916) (P13631 whole entry, looked up, the tested form may be a part): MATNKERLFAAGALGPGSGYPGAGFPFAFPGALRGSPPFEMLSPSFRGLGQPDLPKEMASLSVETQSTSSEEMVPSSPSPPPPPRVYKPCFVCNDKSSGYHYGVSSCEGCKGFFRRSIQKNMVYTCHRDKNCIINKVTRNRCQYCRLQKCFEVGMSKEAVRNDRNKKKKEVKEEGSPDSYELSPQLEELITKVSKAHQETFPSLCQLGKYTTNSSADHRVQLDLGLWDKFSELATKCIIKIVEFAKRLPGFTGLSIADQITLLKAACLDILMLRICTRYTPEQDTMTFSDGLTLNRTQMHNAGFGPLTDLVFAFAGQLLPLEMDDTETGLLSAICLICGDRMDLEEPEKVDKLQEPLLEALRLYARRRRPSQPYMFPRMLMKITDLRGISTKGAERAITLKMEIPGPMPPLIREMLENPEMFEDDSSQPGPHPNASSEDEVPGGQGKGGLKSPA
Sequence of Retinoic acid receptor alpha (Homo sapiens) (P10276 whole entry, looked up, the tested form may be a part): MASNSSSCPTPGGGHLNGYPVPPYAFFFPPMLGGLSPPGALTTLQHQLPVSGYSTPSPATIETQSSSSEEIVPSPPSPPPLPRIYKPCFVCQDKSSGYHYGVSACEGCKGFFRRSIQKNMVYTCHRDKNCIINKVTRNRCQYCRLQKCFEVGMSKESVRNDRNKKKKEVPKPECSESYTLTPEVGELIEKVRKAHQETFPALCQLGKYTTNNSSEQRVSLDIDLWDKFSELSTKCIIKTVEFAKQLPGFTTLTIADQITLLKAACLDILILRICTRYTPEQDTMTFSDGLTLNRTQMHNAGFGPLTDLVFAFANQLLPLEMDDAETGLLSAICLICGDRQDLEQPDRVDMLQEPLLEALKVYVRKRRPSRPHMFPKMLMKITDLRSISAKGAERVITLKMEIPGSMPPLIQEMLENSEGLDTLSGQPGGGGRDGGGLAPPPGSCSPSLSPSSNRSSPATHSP
Sequence of Retinoic acid receptor RXR-alpha (Homo sapiens) (P19793 whole entry, looked up, the tested form may be a part): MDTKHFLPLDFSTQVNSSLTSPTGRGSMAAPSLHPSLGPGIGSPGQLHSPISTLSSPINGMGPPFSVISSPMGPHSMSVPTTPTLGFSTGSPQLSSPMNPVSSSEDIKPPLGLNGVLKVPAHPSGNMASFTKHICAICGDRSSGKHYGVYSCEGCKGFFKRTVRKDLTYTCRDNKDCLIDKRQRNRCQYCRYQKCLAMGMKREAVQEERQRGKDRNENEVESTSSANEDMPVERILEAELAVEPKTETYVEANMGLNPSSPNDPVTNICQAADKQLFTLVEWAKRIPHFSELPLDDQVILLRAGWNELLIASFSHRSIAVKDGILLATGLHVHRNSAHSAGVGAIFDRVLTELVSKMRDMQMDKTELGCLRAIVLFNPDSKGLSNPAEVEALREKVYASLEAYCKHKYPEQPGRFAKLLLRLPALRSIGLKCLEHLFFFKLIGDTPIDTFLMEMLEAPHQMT
Sequence of Peroxisome proliferator-activated receptor gamma (Homo sapiens) (P37231 whole entry, looked up, the tested form may be a part): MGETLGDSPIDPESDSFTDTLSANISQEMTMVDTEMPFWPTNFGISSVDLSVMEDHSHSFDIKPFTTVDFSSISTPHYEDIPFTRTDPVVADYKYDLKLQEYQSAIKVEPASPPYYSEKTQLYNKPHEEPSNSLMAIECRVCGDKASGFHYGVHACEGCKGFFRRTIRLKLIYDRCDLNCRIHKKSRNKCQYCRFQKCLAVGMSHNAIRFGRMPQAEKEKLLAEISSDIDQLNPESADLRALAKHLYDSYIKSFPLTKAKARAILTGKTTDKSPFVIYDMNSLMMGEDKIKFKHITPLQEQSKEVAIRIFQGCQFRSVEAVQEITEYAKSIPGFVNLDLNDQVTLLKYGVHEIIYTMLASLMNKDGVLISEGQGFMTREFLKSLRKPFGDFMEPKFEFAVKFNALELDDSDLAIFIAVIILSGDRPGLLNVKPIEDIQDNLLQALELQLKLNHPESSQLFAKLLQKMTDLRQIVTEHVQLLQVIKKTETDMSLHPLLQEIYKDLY
Sequence of human RAR-related Orphan Receptor gamma (RORg), RORC (gene 6097) (P51449 whole entry, looked up, the tested form may be a part): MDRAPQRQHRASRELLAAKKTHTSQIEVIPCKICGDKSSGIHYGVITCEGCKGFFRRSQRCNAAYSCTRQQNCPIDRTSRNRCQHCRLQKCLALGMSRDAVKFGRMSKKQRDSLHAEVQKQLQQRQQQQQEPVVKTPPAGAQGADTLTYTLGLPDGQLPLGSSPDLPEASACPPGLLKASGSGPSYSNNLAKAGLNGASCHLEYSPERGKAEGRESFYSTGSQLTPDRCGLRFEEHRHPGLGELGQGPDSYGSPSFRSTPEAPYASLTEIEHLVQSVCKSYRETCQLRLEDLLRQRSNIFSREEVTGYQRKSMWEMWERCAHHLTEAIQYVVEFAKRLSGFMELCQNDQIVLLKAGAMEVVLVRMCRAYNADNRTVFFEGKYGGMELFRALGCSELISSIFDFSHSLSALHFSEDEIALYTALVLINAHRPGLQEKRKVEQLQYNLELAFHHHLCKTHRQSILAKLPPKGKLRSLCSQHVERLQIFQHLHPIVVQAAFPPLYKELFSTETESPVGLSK
Sequence of E-selectin (Homo sapiens) (P16581 whole entry, looked up): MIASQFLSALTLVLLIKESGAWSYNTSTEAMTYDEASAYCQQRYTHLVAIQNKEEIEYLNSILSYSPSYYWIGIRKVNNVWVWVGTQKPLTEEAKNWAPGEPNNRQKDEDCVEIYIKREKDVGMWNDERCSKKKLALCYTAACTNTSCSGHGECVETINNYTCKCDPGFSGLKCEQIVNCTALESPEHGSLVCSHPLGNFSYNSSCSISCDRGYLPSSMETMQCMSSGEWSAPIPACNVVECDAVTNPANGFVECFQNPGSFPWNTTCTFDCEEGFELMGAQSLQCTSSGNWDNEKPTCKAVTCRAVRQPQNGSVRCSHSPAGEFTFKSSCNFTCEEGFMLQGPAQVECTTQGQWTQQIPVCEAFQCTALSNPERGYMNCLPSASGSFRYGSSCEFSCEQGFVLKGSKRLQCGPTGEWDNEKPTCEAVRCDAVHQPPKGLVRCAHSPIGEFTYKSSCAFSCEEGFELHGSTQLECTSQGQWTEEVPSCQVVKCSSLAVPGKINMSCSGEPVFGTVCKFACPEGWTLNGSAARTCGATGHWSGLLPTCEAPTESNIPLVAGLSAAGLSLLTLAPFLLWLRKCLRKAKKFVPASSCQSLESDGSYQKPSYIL
Sequence of human Retinoid X Receptor beta (RXRb), RXRB (gene 6257) (P28702 whole entry, looked up, the tested form may be a part): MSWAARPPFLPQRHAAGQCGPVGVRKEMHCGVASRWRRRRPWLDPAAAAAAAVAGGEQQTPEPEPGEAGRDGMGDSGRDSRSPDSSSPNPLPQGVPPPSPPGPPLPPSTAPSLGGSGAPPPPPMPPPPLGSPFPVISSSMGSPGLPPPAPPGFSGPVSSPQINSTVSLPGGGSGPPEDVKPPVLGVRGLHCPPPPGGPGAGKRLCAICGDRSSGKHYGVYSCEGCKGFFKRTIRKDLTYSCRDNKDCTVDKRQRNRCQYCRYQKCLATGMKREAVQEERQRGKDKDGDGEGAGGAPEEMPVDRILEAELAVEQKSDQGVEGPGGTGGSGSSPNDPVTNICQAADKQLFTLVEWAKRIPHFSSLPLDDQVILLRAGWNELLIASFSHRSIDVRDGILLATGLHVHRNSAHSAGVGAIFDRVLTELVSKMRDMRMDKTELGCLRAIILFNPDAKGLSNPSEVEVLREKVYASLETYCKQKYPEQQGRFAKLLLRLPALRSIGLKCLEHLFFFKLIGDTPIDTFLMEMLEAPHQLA
Sequence of human Peroxisome Proliferator-activated Receptor delta (PPARd), PPARD (gene 5467) (Q03181 whole entry, looked up, the tested form may be a part): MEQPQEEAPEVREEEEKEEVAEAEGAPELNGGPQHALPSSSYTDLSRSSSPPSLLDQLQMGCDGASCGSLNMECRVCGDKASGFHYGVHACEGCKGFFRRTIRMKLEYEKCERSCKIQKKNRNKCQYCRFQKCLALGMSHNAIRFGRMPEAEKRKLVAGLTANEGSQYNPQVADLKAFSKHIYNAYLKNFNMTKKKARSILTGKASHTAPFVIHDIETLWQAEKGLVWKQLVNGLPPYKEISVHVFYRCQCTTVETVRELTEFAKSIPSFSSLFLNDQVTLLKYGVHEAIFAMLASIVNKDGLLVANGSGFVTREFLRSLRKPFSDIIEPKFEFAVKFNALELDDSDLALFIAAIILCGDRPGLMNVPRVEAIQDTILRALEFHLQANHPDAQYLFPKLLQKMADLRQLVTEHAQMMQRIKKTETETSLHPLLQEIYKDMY
Sequence of Nuclear receptor subfamily 1 group I member 2 (Homo sapiens) (O75469 whole entry, looked up, the tested form may be a part): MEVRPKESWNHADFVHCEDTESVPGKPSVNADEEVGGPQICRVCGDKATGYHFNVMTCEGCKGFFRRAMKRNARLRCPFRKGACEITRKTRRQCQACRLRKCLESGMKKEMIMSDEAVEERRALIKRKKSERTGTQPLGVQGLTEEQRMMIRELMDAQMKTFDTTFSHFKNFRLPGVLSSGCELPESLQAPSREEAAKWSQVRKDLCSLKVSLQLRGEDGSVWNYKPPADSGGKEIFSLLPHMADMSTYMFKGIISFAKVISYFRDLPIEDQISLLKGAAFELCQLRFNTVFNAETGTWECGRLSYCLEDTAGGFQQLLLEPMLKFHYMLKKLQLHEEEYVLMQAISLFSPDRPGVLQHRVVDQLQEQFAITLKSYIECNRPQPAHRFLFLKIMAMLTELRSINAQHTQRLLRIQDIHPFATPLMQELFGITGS
Sequence of human Thyroid Receptor alpha (THRa1), THRA (gene 7067) (P10827 whole entry, looked up, the tested form may be a part): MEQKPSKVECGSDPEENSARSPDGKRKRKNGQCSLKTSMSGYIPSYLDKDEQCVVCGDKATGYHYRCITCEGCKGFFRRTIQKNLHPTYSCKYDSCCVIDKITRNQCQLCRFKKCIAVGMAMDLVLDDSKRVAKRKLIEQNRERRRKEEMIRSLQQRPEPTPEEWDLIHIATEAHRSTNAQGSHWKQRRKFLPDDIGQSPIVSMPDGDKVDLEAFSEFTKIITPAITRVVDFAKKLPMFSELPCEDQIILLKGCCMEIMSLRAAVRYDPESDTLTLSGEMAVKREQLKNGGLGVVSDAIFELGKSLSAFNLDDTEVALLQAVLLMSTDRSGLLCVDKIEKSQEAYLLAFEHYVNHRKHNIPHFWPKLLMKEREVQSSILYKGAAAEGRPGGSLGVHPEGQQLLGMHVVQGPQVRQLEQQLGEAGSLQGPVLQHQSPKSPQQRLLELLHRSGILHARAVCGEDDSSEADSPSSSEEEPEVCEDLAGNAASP

As for `C[C@]12CC[C@@H]3c4ccc(O)cc4CC[C@H]3[C@@H]1CC[C@H]2O`, the result in experiment [1], in experiment [2], in [3], in experiment [6], in experiment [7] and in [8] was inactive. Besides, the call in experiment [9], in [10], in experiment [11], in experiment [13], in experiment [15] and in [18] was inactive. Besides, the AC50 (as a rule, the concentration giving half of the maximal activity seen) is 9.12 µM (active) in experiment [4]; 4.02 µM (active) [middle of 4 runs] in experiment [5]; 8.58 µM (active) in [12]; 14.3 µM (active) in experiment [14]; 21.3 µM (active) in [16]; 13 µM (active) in experiment [17].

With `CCN(Cc1cccnc1)C(=O)c1cccc(Cl)c1[C@]1(C)C(=O)N(Cc2ccc(OC)cc2OC)c2ccc(Cl)cc21`, the outcome in experiment [1], in [2], in [6], in [9], in [13] and in [15] was inactive. The outcome in experiment [18] was inactive. The AC50 in [4] is 5.12 µM (active); in experiment [5], 26.2 nM (active); in [12], 6.76 µM (active); in experiment [14], 6.68 µM (active); in experiment [16] it was 8.86 µM (active); in experiment [17], 5.8 µM (active).

For the compound `CCCCCCCC[Si](OCC)(OCC)OCC`, the call in experiment [1], in [2], in experiment [3], in [19], in [6] and in experiment [7] was inactive. Also, the compound was classed as inactive in experiment [9], in [10], in [11] and in experiment [13]. Besides, the AC50 in [4] is 18.4 µM (active); in experiment [10], 26.8 µM (active); in [12], 17.5 µM (active); in [14], 31.2 µM (active); in experiment [15], 29.5 µM (active); in experiment [16] it was 23.3 µM (active). The AC50 in experiment [17] is 30 µM (active).

For the compound `O=C(O)c1ccccc1-n1cc(C(=O)O)c(=O)c2cc(Nc3c(F)cc(F)cc3Cl)c(Cl)cc21`, the outcome in [1], in [3], in [4], in [5], in [6] and in experiment [7] was inactive. For the same compound, the compound was called inactive in experiment [8], in [11], in [12], in experiment [13], in [14] and in experiment [15]. The result in experiment [16] and in [17] was inactive.

With `Cc1ccc2oc(CN(Cc3ccccc3)C(=O)Nc3c(F)cc(F)cc3F)c(-c3ccc(Cl)cc3)c2c1`, the call in [3], in [9], in experiment [10], in [11], in experiment [12] and in experiment [13] was inactive. Besides, the outcome in experiment [14], in experiment [15], in experiment [17] and in experiment [18] was inactive. Moreover, the AC50 is 7.43 µM (active) in [4] and 1240 nM (active) in [5].

In the case of `O=C1O[C@H]([C@@H](O)CO)C(O)=C1O`, the call in experiment [1], in experiment [2], in experiment [4], in experiment [8], in experiment [9] and in experiment [10] was inactive. Also, the compound was classed as inactive in [11], in experiment [12], in [13], in [14], in experiment [15] and in experiment [16]. Further, in experiment [17], the outcome was inactive. Further, the AC50 was 26.6 µM (active) in experiment [9] and 35.9 µM (active) in [10].

Values taken from PubChem BioAssay (EPA / NIEHS).
